APOBEC3G inh: blocks human APOBEC3G single-stranded DNA deamination; inhibition, % at 20 µM; 0.28% of 330,000 active; recombinant A3G, ssDNA deamination FAM/TAMRA fluorescence; AID 493012; Q9HC16;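 active means inhibition of at least 40% at 20 µM, with no more than 30% in the related APOBEC3A deaminase screen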
Target sequence (Q9HC16 whole entry, looked up): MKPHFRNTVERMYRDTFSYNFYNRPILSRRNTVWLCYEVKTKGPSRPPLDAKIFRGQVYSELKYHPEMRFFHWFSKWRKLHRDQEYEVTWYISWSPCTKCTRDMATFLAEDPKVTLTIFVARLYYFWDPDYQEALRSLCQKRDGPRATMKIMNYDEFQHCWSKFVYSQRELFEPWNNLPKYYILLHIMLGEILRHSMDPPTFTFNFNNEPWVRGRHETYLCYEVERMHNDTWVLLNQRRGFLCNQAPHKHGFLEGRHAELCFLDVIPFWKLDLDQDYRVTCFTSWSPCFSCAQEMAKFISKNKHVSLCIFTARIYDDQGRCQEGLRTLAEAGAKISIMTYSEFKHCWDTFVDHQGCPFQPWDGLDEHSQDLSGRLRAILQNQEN
APOBEC3A inh: blocks human APOBEC3A ssDNA deamination. recombinant A3A, FAM/TAMRA ssDNA deamination fluorescence. inhibition, % at 20 µM. 0.41% of 330,000 active. AID 493011;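 active means at least 40% inhibition at 20 µM here, with at most 30% in a related deaminase screen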
Target sequence (P31941 whole entry, looked up): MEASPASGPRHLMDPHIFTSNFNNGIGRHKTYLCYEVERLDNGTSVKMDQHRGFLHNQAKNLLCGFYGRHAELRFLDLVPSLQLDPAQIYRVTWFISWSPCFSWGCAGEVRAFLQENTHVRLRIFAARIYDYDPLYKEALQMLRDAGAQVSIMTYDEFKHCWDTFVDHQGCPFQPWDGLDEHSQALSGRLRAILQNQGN
GC-B act: GC-B (human) receptor activation. 0.11% of 370,000 active. activation, % at 10 µM. HEK293-GC-B cells, CNP EC30, cGMP TR-FRET; 0% at EC30 CNP, 100% saturating CNP. P20594. AID 1920062;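 active means activation at 10 µM reaching about 35% in either raw or pattern-adjusted values, limit read from the data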
Neddylation inh: cullin neddylation inhibition; inhibition, % at 25 µM; TR-FRET cullin neddylation, biochemical; 0.58% of 360,000 active; P61081+Q13564; in the data active means inhibition above about 36%
NPR1 activator: GC-A (human) enzyme activation. P16066. HEK293 GC-A cells, cGMP TR-FRET, EC30 ANP; 0% at EC30 ANP, 100% saturating ANP. activation, % at 10 µM. 0.14% of 370,000 active. AID 1671463; in the data active means activation above about 40%
PfGluPho inh: PfG6PD (Plasmodium falciparum) enzyme inhibition | PfGluPho enzyme, NADPH resazurin-diaphorase fluorescence | inhibition, % at 20 µM | 0.78% of 350,000 active | AID 504690;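 active means inhibition reaching at least a set limit at 20 µM in the primary screen, cut at about 59% in these data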
A3A conf: APOBEC3A (human) deaminase inhibition, confirmed; shares compounds with APOBEC3A inh; recombinant A3A, ssDNA deaminase UDG fluorescence assay; inhibition, % at 20 µM; 63% of 1,400 active; AID 493151;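 active means inhibition reaching a set limit, 80% of the first screen's cutoff, at 20 µM in any replicate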
UDG A3A counter: UDG inhibition in APOBEC3A counter-screen; shares compounds with APOBEC3A inh; UDG counterscreen, FAM/TAMRA uracil oligo fluorescence; inhibition, % at 20 µM; 1,000 tested, under 10 active; call rule not given here
Large screens that a line does not name were inactive (follow-up assays come after a bar, where shown). Only some compounds are listed: those with a hit (about 2% of all), similar ones and a draw of the others.

CO[C@@]1(NC(=O)C2SC(=C(C(N)=O)C(=O)O)S2)C(=O)N2C(C(=O)O)=C(CSc3nnnn3C)CS[C@@H]21 (some centres not stated)	APOBEC3A inh 49.5 | A3A conf 43.1 | UDG A3A counter inactive
COCC#Cc1ccc(CC[C@H]2O[C@H]3CC[C@@H](CO)O[C@H]3C[C@H]2n2cc(C3CC3)nn2)cc1	none (no result: APOBEC3G inh, APOBEC3A inh, Neddylation inh, PfGluPho inh)
CC(C)C(NC(=O)COc1ccc2ccccc2c1)C(=O)N/N=C/C=C/c1ccccc1 (configuration not stated)	APOBEC3A inh 41.3 | A3A conf 63.0 | UDG A3A counter inactive
CCSCc1nnc(SCC(=O)Nc2ccc(OC)cc2)n1C	APOBEC3A inh 56.2 | A3A conf 62.7 | UDG A3A counter inactive
CCOC(=O)[C@]12CCCCC/C=C\1N(CCc1ccc(Cl)cc1)C(=O)[C@H]2CC(=O)NCCc1ccccc1OC	none (no result: APOBEC3G inh, APOBEC3A inh, Neddylation inh, PfGluPho inh)
CN=C1S/C(=C/c2cc(C)n(Cc3ccccc3)c2C)C(=O)N1C	none (no result: APOBEC3G inh, APOBEC3A inh, Neddylation inh, PfGluPho inh)
COc1ccccc1NC(=O)c1cc[n+](C)cc1	APOBEC3A inh 86 | A3A conf 64 | UDG A3A counter inactive
CCCCC1CCC(C(=O)OC(C)C(=O)Nc2ccc(NC(C)=O)cc2)CC1 (configuration not stated)	APOBEC3A inh 49 | A3A conf inactive
COc1ccc(NC(=O)c2cc(-c3ccco3)nc3ccccc23)cn1	APOBEC3A inh 52.3 | A3A conf 45.0 | UDG A3A counter inactive
CC(C)[C@H](NC(=O)CC1CCCC1)C(=O)N1CCC[C@H]1C(=O)NCc1ccccc1	none (no result: APOBEC3G inh, APOBEC3A inh, Neddylation inh, PfGluPho inh)
Cc1nn(-c2ccccc2)c2nc(-c3ccco3)cc(C(=O)O)c12	APOBEC3A inh 67.0 (not shown: Neddylation inh) | A3A conf 48.5 | UDG A3A counter inactive
CC[N+](C)(CC)CCC(c1ccccc1)C1CCCCC1 (configuration not stated)	APOBEC3A inh 48.0 | A3A conf 66.9 | UDG A3A counter inactive
COc1ccc(C2C(C(C)=O)=C(C)N=c3s/c(=C\c4ccc5c(c4)OCO5)c(=O)n32)c(OC)c1 (configuration not stated)	APOBEC3A inh 50.1 | A3A conf inactive
C=CCn1c(NC(=O)c2ccc(C)cc2)c(C#N)sc1=N	APOBEC3A inh 56 (not shown: Neddylation inh) | A3A conf 71 | UDG A3A counter inactive
Cc1cn2c(=O)c3ncn(C4OC(CO)C(O)C4O)c3n(C)c2n1 (configuration not stated)	none (no result: APOBEC3G inh, APOBEC3A inh, Neddylation inh, PfGluPho inh)
COc1ccc(NC(=O)CN(C)CC(=O)N(C)C2(C#N)CCC(C)CC2)cc1 (configuration not stated)	APOBEC3A inh 43.7 | A3A conf 33.0 | UDG A3A counter inactive
Clc1ccc(-c2cc(-c3ccccc3)on2)cc1	APOBEC3A inh 95 | A3A conf inactive | UDG A3A counter inactive
COc1ccc(CSCC(=O)N/N=C/c2ccc(OCC(=O)N3CCCCC3)cc2)cc1	APOBEC3A inh 52.5 | A3A conf 52.5 | UDG A3A counter inactive
Clc1ccc(CN2CCN(N=Cc3ccncc3)CC2)cc1	none (no result: APOBEC3G inh, APOBEC3A inh, Neddylation inh, PfGluPho inh)
COC(=O)[C@]12C[C@H](CC(=O)NCc3cccc(C(F)(F)F)c3)C(=O)N(Cc3ccc4c(c3)OCO4)C1=C[C@H](C(C)C)O[C@@H]2C1CC1	none (no result: APOBEC3G inh, APOBEC3A inh, Neddylation inh, PfGluPho inh)
O=[N+]([O-])c1ccc(C(O)CN2CCN(c3ccccc3)CC2)cc1 (configuration not stated)	none
CC(C)N1C(=O)CC2(CC[N+](C)(CCOC(=O)C(c3ccccc3)c3ccccc3)CC2)C1=O (configuration not stated)	APOBEC3A inh 60 | A3A conf 27 | UDG A3A counter inactive
C[N+]1(C2CCC3CCC2C3O)CCCC1 (configuration not stated)	APOBEC3A inh 40.7 | A3A conf 67.1 | UDG A3A counter inactive
Cn1c(SCC(=O)NC(C)(C)C)nnc1-c1cccc(NC(=O)c2ccccc2F)c1	APOBEC3A inh 45.2 | A3A conf inactive
COc1ccc2c3c(cccc13)OC2=O	none
COC(=O)c1ccccc1NC(=O)c1cc[n+](C)cc1	APOBEC3A inh 77 | A3A conf 57 | UDG A3A counter inactive
CS(=O)(=O)c1ccc(Cl)c(NC(=O)CCCc2nc3ccccc3c(=O)[nH]2)c1	APOBEC3A inh 40.8 | A3A conf inactive
C=CCn1c(CCCNC(=O)CCC)nc2ccccc21	APOBEC3A inh 47.3 | A3A conf inactive | UDG A3A counter inactive
Cn1c(=O)c(C(=O)COC(=O)c2cc(-c3ccco3)nc3ccccc23)c(N)n(CC2CC2)c1=O	APOBEC3A inh 46.9 (no result: GC-B act, Neddylation inh, NPR1 activator, PfGluPho inh) | A3A conf 31.6
CCCC[C@@H]1C(=O)N2N=C(c3ccccc3)c3ccccc3[C@H]2N2N=C(c3ccccc3)c3ccccc3[C@@H]12	none (no result: APOBEC3G inh, APOBEC3A inh, Neddylation inh, PfGluPho inh)
COc1ccc(C2C(C(=O)Nc3cc(Cl)ccc3F)CCC(=O)N2c2ccc(OC)cc2)cc1 (configuration not stated)	none (no result: APOBEC3G inh, APOBEC3A inh, Neddylation inh, PfGluPho inh)
Cc1ccc(C(=O)c2oc3ccccc3c2NC(=O)c2cc(-c3ccccc3O)n[nH]2)cc1	none (not shown: Neddylation inh)
CCN1C(=NCCCOC(C)C)N[C@@H](c2ccccc2)[C@H](C(=O)OC)[C@H]1C	APOBEC3A inh 44 | A3A conf 61 | UDG A3A counter inactive
Cn1c(-[n+]2c(-c3ccccc3)cc(-c3ccccc3)cc2-c2ccccc2)nc2cc([N+](=O)[O-])ccc21	APOBEC3A inh 45.6 | A3A conf 55.9 | UDG A3A counter inactive
CCS(=O)(=O)Nc1ccc(C2=NN(C(=O)c3ccco3)C(c3ccco3)C2)cc1 (configuration not stated)	none
O=C(Nc1cccc([N+](=O)[O-])c1)c1ccncc1	none
COC(=O)C1=C(C)N(C)C(=NCc2ccc(OC)cc2)NC1c1cccc(C(F)(F)F)c1 (configuration not stated)	none (no result: APOBEC3G inh, APOBEC3A inh, Neddylation inh, PfGluPho inh)
N#Cc1nc(-c2ccco2)oc1NCCc1ccccc1	none
CC(C)(C)c1ccc(CCC2OCC(C[N+]3(C)CCOCC3)O2)cc1 (configuration not stated)	APOBEC3A inh 45.1 | A3A conf 72.6 | UDG A3A counter inactive
CCOC(=O)c1cc(C#N)c(SCC(N)=O)[nH]c1=O	none
COc1ccc2c(c1)n([O-])c1c([n+]2=O)CCC1	none (no result: GC-B act, Neddylation inh, NPR1 activator)
COc1ccc2c3c([nH]c2c1)[C@]1(CCNC=O)Nc2ccccc2C1=NCC3	none (no result: APOBEC3G inh, APOBEC3A inh, Neddylation inh, PfGluPho inh)
CCCCCCc1ccc(NC(=O)[C@@H]2CC=C[C@@H]3CCN(Cc4ccccc4)C(=O)[C@@H]32)cc1	none (no result: APOBEC3G inh, APOBEC3A inh, Neddylation inh, PfGluPho inh)

Bioassay records: PubChem, Sanford-Burnham Center for Chemical Genomics
